Inconclusive results are not listed. A call without a number means that no potency is given here. Unmarked numbers belong to inactive results. The source made the active and inactive calls. Calls come from the whole dose curve; as a rule, active = well fitted cell-killing curve with a large enough effect; inconclusive = small, poorly fitted or top-dose-only effect, or effect the other way; inactive = no such curve, though single readings can be large or run the other way.

The record followed here is PubChem BioAssay (NCATS).
Potency is the fitted concentration of half-maximal effect.

This assay is described as follows: Viability qHTS for spleen associated tyrosine kinase inhibitor (SYKi) naive MV4-11 cells (AID 1963823). Note: nearly all actives have a fitted effect of over 40% in size. Particulars: MV4-11 AML viability, CellTiter-Glo luminescence, 72 h; series mostly up to 45 µM. From the text: Department of Medicine, Hematology/Oncology
University Hospital Frankfurt, Germany.
Trials have shown promising clinical activity of the selective SYK inhibitor entospletinib in patients with high expressing HOXA9/MEIS1 acute leukemias. As the development of resistance mechanisms is a common problem in the use of targeted drugs, we performed a chemical library screen to identify drug sensitivities in SYK inhibitor resistant AML cells. […] Glucocorticoids are potent immunosuppressants which work in part by inhibiting the transcription of cytokine genes.
Described herein is a viability screen to look for activity in the SYK inhibitor naive cell line against four NCATS compound libraries (MIPE 5.0, NPC, NPACT, and Kinase) totaling 11372 compounds. Active hits were reacquired for confirmation and further secondary assay testing.
SEQUENCE No. (e.g., 1, 2, 3, etc.); […] (e.g., Cells, Incubation, Reagent, etc.); VALUE; DESCRIPTION.
1; Media; 2uL; white, solid-bottom Corning assay plate.
2; Compounds; 23nL; Echo acoustic dispenser.
3; Cell; 5uL; 500 cells per well.
4: Incubation; 72hr; 37 C, 5% CO2, 95% humidity.
5; Reagent; 3uL; CellTiter-Glo reagent (Promega).
6; Incubation; 10min; room temperature.
7; Detection; Luminescence; ViewLux plate reader (PerkinElmer).
NOTES (numbers refer to Sequence numbers above
1. Quantitative high-throughput screening (qHTS) of small molecule compounds was conducted on naive SYKi MV4-11 cell line.
2. Twenty-three nanoliter of small molecule compounds were added to each assay plates using the Echo acoustic dispenser (Beckman Coulter).
3. Cells were seeded into the assay plates at a final density of 500 cells in 5uL of media per well using the Multi-drop Combi dispenser.
4. Plates were covered with stainless steel gasketed lids and incubated for 72 hours at standard cell culture conditions.
5. Viability was assessed by adding 3uL of CellTiter-Glo detection reagent (Promega).
6. Plates were covered with gasket lids and incubated for 10 minutes at room temperature.
7. Luminescence was measured on a ViewLux plate reader (PerkinElmer).
Background: qHTS replaces the single test concentration by a dilution series.
In the case of `C#C[C@]1(O)CC[C@H]2[C@@H]3CC[C@H]4Cc5nc6nc7ccccc7n6cc5C[C@]4(C)[C@H]3CC[C@@]21C`, the Potency was 9.2 µM (active).
On the same count and under the same terms, as for `O=C(O)CCCCCCNC1c2ccccc2CCc2ccccc21`, the figure is 0.473 µM (active).
For `CO/C1=C\C(C)=C\[C@@H](C)[C@@H](O)[C@@H](C)C/C(C)=C/C=C/[C@H](OC)[C@@H]([C@@H](C)[C@@H](O)[C@H](C)[C@@]2(O)C[C@@H](O)[C@H](C)[C@@H](C(C)C)O2)OC1=O`, the Potency was 0.0217 µM (active).
The same measure, in the same setting: as for `O=C(O)CNC(=O)c1c(O)c2ccccc2n(Cc2ccccc2)c1=O`, the entry is “inactive”.
Still for that read-out and setting: the same measure for `CC[N+]1(CC)CCC(OC(=O)C(O)(c2ccccc2)c2ccccc2)C1` (stereo not given): “inactive”; for `COP(=S)(OC)Oc1ccc(Sc2ccc(OP(=S)(OC)OC)cc2)cc1`: “inactive”; for `O=c1[nH]c2ccccc2n1C1CCN(Cc2ccc(-c3[nH]c4cc5ncnc5cc4nc3-c3ccccc3)cc2)CC1`: 14.8 µM (active).
The same measure, in the same setting: the same measure for `CC[C@@H](C)[C@H]1C(=O)O[C@H](C(C)C)C(=O)N(C)[C@@H](C(C)C)C(=O)O[C@H](C(C)C)C(=O)N(C)[C@@H](C(C)C)C(=O)O[C@H](C(C)C)C(=O)N1C`: 5.44 µM (active).
Consider `CCCCCCn1c(=O)c(C(=O)Nc2ccc(C(=O)OCCC)cc2)c(O)c2ccccc21`, for which the viability (% of control) was 62.6% [at 9.25 µM].
With `C[C@@]12C[C@@H](c3ccoc3)OC(=O)C1CC[C@]1(C)[C@H]2[C@H]2C=C[C@]1(O)C(=O)O2` (stereo not given in full), the Potency result was “inactive”.
For the compound `CCc1c(C(=O)C(N)=O)c2c(OCC(=O)O)cccc2n1Cc1ccccc1`, the Potency result is “inactive”.
Same read-out and setting: the same measure for `C/C=C(\C)C(=O)N[C@@H](c1ccccc1)[C@@H](O)C(=O)O[C@H]1C[C@@]2(O)[C@@H](OC(=O)c3ccccc3)[C@@H]3[C@]4(OC(C)=O)CO[C@@H]4C[C@H](O)[C@@]3(C)C(=O)[C@H](OC(C)=O)C(=C1C)C2(C)C`: 0.0209 µM (active).
Still for that read-out and setting: the same measure for `CCOP(=S)(OCC)Oc1cc(C)nc(C(C)C)n1`: “inactive”.
Same read-out and setting: the same measure for `COc1cc(C)[nH]c(=O)c1CNC(=O)c1c(C)n([C@H](C)C2CCOCC2)c2ccccc12`: “inactive”; for `C=C1C(=O)O[C@@H]2[C@H]3C(=C)[C@@H](O)C[C@H]3C(=C)C[C@@H](O)[C@@H]12`: 3.66 µM (active); for `CC(C)(C)NCC(O)c1cc(Cl)c(N)c(Cl)c1` (stereo not given): “inactive”.
For `CCCC(C)C1(CC)C(=O)N=C(S)NC1=O` (stereo not given), the Potency entry was “inactive”.
On the same count and under the same terms, the same measure for `C=C(C)[C@@H]1CCC(C)=C[C@H]1c1c(O)cc(CCCCC)cc1O`: 20.9 µM (active); for `C=CC(C)(C)c1[nH]c2c(CC=C(C)C)cc(CC=C(C)C)cc2c1C[C@@H]1NC(=O)[C@H](C)NC1=O`: “inactive”.
The same measure, in the same setting: the same measure for `COc1cc2cc(c1Cl)N(C)C(=O)C[C@H](OC(=O)C(C)C)[C@]1(C)O[C@@H]1[C@H](C)[C@@H]1C[C@@](O)(NC(=O)O1)[C@H](OC)/C=C/C=C(\C)C2`: “inactive”; for `CC(O)CN1CCN(CC(=O)[O-])CCN(CC(=O)[O-])CCN(CC(=O)[O-])CC1.[Gd+3]` (stereo not given): “inactive”.
For the compound `CC(=O)OC[C@]12C[C@H](OC(=O)CC(C)C)C(C)=C[C@H]1O[C@@H]1[C@H](O)C[C@@]2(C)[C@]12CO2`, the Potency is 0.252 µM (active).
On the same count and under the same terms, the same measure for `O=C(N/N=C/c1ccc([N+](=O)[O-])o1)c1cc([N+](=O)[O-])cc([N+](=O)[O-])c1O`: “inactive”; for `Nc1ccn(CC(CO)OCP(=O)(O)O)c(=O)n1` (stereo not given): “inactive”; for `Cc1ccc(N=CN(C)C=Nc2ccc(C)cc2C)c(C)c1`: “inactive”.
Take `COC1CC(OC2CCC3(C=O)C(CCC4C3CCC3(C)C(C5=CC(=O)OC5)CCC43O)C2)OC(C)C1O` (stereo not given): the Potency is 0.0893 µM (active).
On the same count and under the same terms, as for `CCCCCOc1cc2c(cc1-c1cc(/C=C/C(=O)O)ccc1O)C(C)(C)CCC2(C)C`, the figure is 20.6 µM (active); as for `COc1ccc(C(=O)c2c(C)n(CCN3CCOCC3)c3ccccc23)cc1`, 26.6 µM (active); as for `C[N+]1(CCF)[C@@H]2CC[C@H]1CC(OC(=O)C(O)(c1ccccc1)c1ccccc1)C2` (stereo not given in full), “inactive”.
Turning to `C=C1[C@@H](C)[C@H]2[C@H](Cc3ccccc3)NC(=O)[C@]23[C@H](OC(C)=O)/C=C/[C@](C)(O)C(=O)[C@@H](C)C/C=C/[C@H]3[C@@H]1O`, the Potency was 1.46 µM (active).
On the same count and under the same terms, as for `Fc1cc(F)c2c(c1)[C@H]1C=CC[C@H]1C(c1cccnc1)N2` (stereo not given in full), the figure is 2.91 µM (active); as for `C[C@H]1C(=O)O[C@H]2[C@H](O)[C@]34C5OC(=O)[C@]3(O[C@@H]3OC(=O)[C@H](O)C34[C@H](C(C)(C)C)[C@H]5O)C12O` (stereo not given in full), “inactive”; as for `ClCc1cccc(Cl)c1`, “inactive”.
Same read-out and setting: the same measure for `c1ccc2c(c1)Sc1ccccc1N2CC1CN2CCC1CC2` (stereo not given): 26.6 µM (active); for `CC1C/C=C/C(O)C(O)CC/C=C/c2cc(O)cc(O)c2C(=O)O1` (stereo not given): 5.7 µM (active); for `COC1=C[C@@H]2[C@@H]3Cc4ccc(OC)c(O)c4[C@]2(CCN3C)CC1=O`: “inactive”.
Same read-out and setting: the same measure for `CC(=O)O[C@H]1CN2CCC1CC2`: “inactive”; for `Nc1ccc(Cl)cc1`: “inactive”.
`Nc1ccn(C[C@@H](CO)OCP(=O)(O)O)c(=O)n1`: the viability (% of control) was 57.6% [at 9.25 µM].
Turning to `CC1=C2[C@H]3OC(=O)[C@@H](C)[C@@H]3CC[C@@]2(C)C=CC1=O`, the Potency entry is “inactive”.
